# Inconclusive results are not listed. Activity calls are given as the source filed them. Calls follow the shape of the dose curve; as a rule, active = well fitted cell-killing curve with a large enough effect in the repeat runs; inconclusive = weak or mixed curves, or effect the other way; inactive = flat fitted curve, though single readings scatter. Non-standard residues stand in square brackets, D forms with d. Residues, ends and D or L forms follow the SMILES beside them. *: point of attachment. Sta = CC(C)C[C@H](N)[C@@H](O)CC(=O)O; Isovaleryl = CC(C)CC(=O)*
# Test: qHTS assay to identify small molecule antagonists of the constitutive androstane receptor (CAR) signaling pathway - cell viability counter screen (AID 1224837); also: nearly all actives have a fitted effect of over 45% in size
# Details: HepG2-CYP2B6-hCAR viability, CellTiter-Fluor, 23 h, co-treated with 50 nM CITCO; series mostly up to 92.4 µM
# From the text: National Center for Advancing Translational Sciences [NCATS]
# NIH Chemical Genomics Center [NCGC]
# U.S. Environmental Protection Agency [EPA]
# National Institutes of Environmental Health Sciences [NIEHS]
# National Toxicology Program [NTP]
# U.S. Food and Drug Administration [FDA]
# The constitutive androstane receptor (CAR) is a nuclear receptor which regulates multiple drug metabolizing enzymes (DMEs) and transporters. Activating CAR will generally increase the transcription and subsequent translation of CYP2B6 and CYP3A4. These two DMEs represent about 50% of the drug metabolizing potential in the body. When CAR is deactivated, the metabolizing potential in the body will decrease, subsequently increasing the toxicity in the body or lowering the therapeutic potential of a pro-drug. Recently, there have also been studies performed indicating CARs role in energy metabolism and cancer therapy. Therefore, inhibiting CARs activity could have a potential effect on diabetes and cancer. Identifying environmental toxins and compounds which modulate CAR, through the use of the Tox21 10K compound collection, will be an important step in determining the toxicity and potential therapeutic effects these factors will have on the human body. To differentiate true CAR antagonists from cytotoxic substances, the assay is multiplexed with a cell viability assay.
# Tox21 Assay Protocol Summary:
# A double-stable (hCAR and CYP2B6-2.2kb) transfected cell line, derived from human hepatoma (HepG2) cells, was utilized for the duration of the quantitative high-throughput screens. The HepG2-CYP2B6-hCAR cells were dispensed at 2500 cells/4 uL/well in 1536-well white solid bottom plates using a Multidrop Combi. After the assay plates were incubated at 37 C/5% CO2 for 4 hrs, 23 nL of compounds at 15 concentrations (from 5-48 columns) or positive control (from 1 to 4 columns) were transferred to the assay plates using a Pintool station. One uL of CITCO (final concentration = 50 nM) was added, using a Flying Reagent Dispenser, inside each well. After a 23 hr incubation period at 37 C/5% CO2, 1 uL of CellTiter-Fluor reagent was added into each well of the assay plates using a Flying Reagent Dispenser. The fluorescence intensity in the plates was then measured using a ViewLux plate reader.
# % is scaled to controls: 0 for no effect and ±100 for the full control effect.
SMILES,outcome,"activity change, negative = cytotoxicity"
Cc1ccc(N)nc1,inactive,
CC(C)C[P+](C)(CC(C)C)CC(C)C,inactive,
CC[C@@]1(c2ccccc2)NC(=O)N(C)C1=O,inactive,
O=c1[nH]c(=O)c2cn[nH]c2[nH]1,inactive,
CC(C)CC(=O)N[C@H](C(=O)N[C@H](C(=O)N[C@@H](CC(C)C)[C@@H](O)CC(=O)N[C@@H](C)C(=O)N[C@@H](CC(C)C)[C@@H](O)CC(=O)O)C(C)C)C(C)C (Isovaleryl-VV[Sta]A[Sta]-OH),inactive,
CC(C)C(=O)Nc1cccc(C2CN3CCSC3=N2)c1 (stereo not given),inactive,
CC(=O)SCC(CC(=O)c1ccc(C)cc1)C(=O)O (stereo not given),inactive,
CN(C)CCc1c[nH]c2ccc(C[C@H]3COC(=O)N3)cc12,inactive,
CCN1CCN(C(=O)N[C@@H](C(=O)N[C@@H]2C(=O)N3C(C(=O)O)=C(CSc4nnnn4C)CS[C@H]23)c2ccc(O)cc2)C(=O)C1=O,inactive,
CN(C)CCCN(C)C,,1.66% [at 8.39 µM] (inactive)
N=C(N)N,inactive,
CCCc1ncc(C(=O)O)s1,inactive,
CN(C)c1cc(NC(=O)CNC(C)(C)C)c(O)c2c1C[C@H]1C[C@H]3[C@H](N(C)C)C(=O)C(C(N)=O)=C(O)[C@@]3(O)C(=O)C1=C2O,inactive,
COc1ccc(Cl)cc1C,inactive,
NC(=O)CC[C@@H](N)C(=O)O,inactive,
CC/C=C\CCCCCCCCCCOC(C)=O,inactive,
C/C=C(\C)C(=O)OC/C=C(\C)CCC=C(C)C,inactive,
CC(C)(C)C(=O)CC(=O)C(C)(C)C,inactive,
CC/C=C\CCOC(=O)c1ccccc1,inactive,
CCCCCCCCCCCCCCCC/C=C/C1CC(=O)OC1=O (stereo not given),inactive,

SMILES,outcome,"activity change, negative = cytotoxicity"
CCCCOCCCC,inactive,
CC(=O)OC/C=C(/C)CCC=C(C)C,inactive,
CN(C)c1ccncc1,inactive,
C[C@]12C=CC(=O)C=C1[C@@H](F)C[C@@H]1[C@@H]2[C@@H](O)C[C@@]2(C)[C@H]1CC[C@]2(O)C(=O)CO,inactive,
CC(=O)Nc1ccc(OCCOCCOc2ccc(NC(C)=O)cc2)cc1,inactive,
Cc1ccccc1OCC(=O)O,inactive,
CCCC(=O)CC,inactive,
C=COCCCCO,inactive,
O=P(O)(O)C(O)(Cc1cccnc1)P(=O)(O)O,inactive,
CCCCc1ccc(Cl)cc1,inactive,
N[C@H]1C(O)O[C@H](CO)[C@@H](O)[C@@H]1O (stereo not given in full),inactive,
CC(=O)Nc1ccc(S(=O)(=O)Nc2cc(C)on2)cc1,inactive,
CCN(CC)CC(=O)Oc1ccc(NC(C)=O)cc1,inactive,
COCCCOc1cc(C[C@@H](C[C@H](N)[C@@H](O)C[C@H](C(=O)NCC(C)(C)C(N)=O)C(C)C)C(C)C)ccc1OC,inactive,
O=C1CC2(CCCC2)CC(=O)N1CCNCC1COc2ccccc2O1 (stereo not given),inactive,
NNC(=O)CCCCC(=O)NN,inactive,
CCC(C)(C)C,inactive,
COC(C)(C)CC(C)=O,inactive,
Cc1ccc(OC(=O)CC(C)C)cc1,inactive,
C[Si](C)(C)O[Si](O)(O)O,inactive,

# — PubChem BioAssay (Tox21)
